Screening results (PubChem)
Sampled rows, rich in hits. Any-hit rate of the full collection: about 21%.
IL1B secr inh = inhibitors of inflammasome signaling (IL-1 beta secretion); hit rate 4.7% among 360,000; THP-1 LPS/ATP IL-1B secretion, AlphaLISA, 16 h; stronger effect = lower value; activity change, % at 57.5 µM; AID 743279; in the data active = activity change below about -50%; inconclusive = mostly about -30% to -49%
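Secreted IL-1B measured by AlphaLISA bead assay after 16 h compound exposure of THP-1 cells; compounds (final up to 57.5 uM) added 1 h before LPS (250 ng/mL) and ATP (1.25 mM) stimulation; lower signal means less secretion.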
RORg inh = inhibitors of mouse ROR gamma transcriptional activity. P51450. Drosophila S2 Gal4-RORgamma UAS-luciferase reporter, 20 h. Potency, µM (titrated, usually from 53.6 µM), inactives show at the highest dose activity change, negative = inhibition, usual class: inhibitors. hit rate 5.4% among 310,000. AID 2551; also: potency is read from the fitted curve at half-maximal effect; nearly all actives have a fitted effect of over 60% in size
Target sequence (P51450 whole entry, looked up, the tested form may be a part): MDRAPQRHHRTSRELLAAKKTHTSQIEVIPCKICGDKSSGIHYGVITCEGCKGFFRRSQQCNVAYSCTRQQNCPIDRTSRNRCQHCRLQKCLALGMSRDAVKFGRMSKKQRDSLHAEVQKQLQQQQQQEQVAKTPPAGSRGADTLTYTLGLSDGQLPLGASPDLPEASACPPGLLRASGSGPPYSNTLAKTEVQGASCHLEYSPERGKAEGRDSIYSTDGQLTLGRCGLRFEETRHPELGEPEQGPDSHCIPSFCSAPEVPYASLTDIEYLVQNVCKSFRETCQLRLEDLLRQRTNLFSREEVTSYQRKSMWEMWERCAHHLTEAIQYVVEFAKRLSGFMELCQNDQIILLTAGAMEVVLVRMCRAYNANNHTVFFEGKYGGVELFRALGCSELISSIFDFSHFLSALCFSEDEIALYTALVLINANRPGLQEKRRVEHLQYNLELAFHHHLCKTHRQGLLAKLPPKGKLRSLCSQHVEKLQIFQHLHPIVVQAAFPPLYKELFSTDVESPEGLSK
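In this cell-based reporter format, copper sulfate (700 uM final) drives Gal4–ROR gamma fusion expression from a metallothionein promoter in Drosophila Schneider cells; compounds preincubated 1 hr, reporter read after 20 hr at ambient temperature.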
Gal4-VP16 FLuc = inhibits Gal4-VP16 luciferase reporter, ROR gamma counter-screen. Drosophila S2 Gal4-VP16 UAS-luciferase, luminescence, 20 h. hit rate 3.5% among 310,000. Potency, µM (doses to about 53.6 µM), without a hit: at the top dose activity, negative = inhibition, actives largely listed as inhibitors;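 also: Gal4-VP16 expression switched on by copper sulfate through the metallothionein promoter; potency is read from the fitted curve at half-maximal effect; nearly all actives have a fitted effect of over 50% in size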
DT40 TDP1 no CPT = qHTS for Inhibitors of human tyrosyl-DNA phosphodiesterase 1 (TDP1): qHTS in cells in absence of CPT | DT40 Tdp1-/- hTDP1 cells, no CPT, ATP luminescence, 48 h | Potency, µM (highest dose often 46.2 µM), without a hit: at the highest dose activity change, negative = growth inhibition, actives largely listed as inhibitors | hit rate 15% among 420,000; also: potency is read from the fitted curve at half-maximal effect; nearly all actives have a fitted effect of over 55% in size
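Compound effects on proliferation are scored in DT40 Tdp1-/-;hTDP1 cells in the absence of CPT. ATP levels (CellTiter-Glo luminescence) are recorded after a ≥48 hr, 37 °C incubation.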
TDP1 cell CPT = DT40-hTDP1 cell growth loss with CPT; chicken DT40 Tdp1-/-;hTDP1 cells + 20 nM CPT, ATP luminescence, 48 h; Potency, µM (doses to about 46.2 µM), for the others: at the top dose activity change, negative = growth inhibition, usual class: inhibitors; hit rate 12% among 420,000; also: potency is read from the fitted curve at half-maximal effect; nearly all actives have a fitted effect of over 55% in size
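Cell growth measured by CellTiter-Glo luminescence after a minimum 48 h, 37 C compound exposure with 20 nM CPT in Tdp1-knockout DT40 cells stably expressing hTDP1, seeded 400/well; qHTS titration format.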
ELG1 DNA repair = ELG1-dependent DNA repair inhibition | HEK293T ELG1-luciferase reporter, luminescence, 16 h; DNA damage induced by 5-fluorouridine | Potency, µM (series often up to 46.1 µM), without a hit: top-dose activity change, negative = inhibition, hits mostly inhibitors | hit rate 2.3% among 330,000 | AID 504467; also: potency is read from the fitted curve at half-maximal effect; nearly all actives have a fitted effect of over 55% in size
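DMSO vehicle served as the neutral condition. Each well held 2,000 cells given 5-fluorouridine plus compound; after 16 hr at 37 °C/5% CO2, ONE-Glo was added and luciferase measured 30 min later.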
Starred values were filed as active, the others as inactive; ? = inconclusive; . = no result shown; [ ] = remark or other dose. Unless noted, calls follow the shape of the dose curve; as a rule, active = well fitted curve in the direction sought with a large enough effect; inconclusive = small, poorly fitted or top-dose-only effect, or another doubt; inactive = no such curve, though single readings can be large; an effect the other way counts as inactive or inconclusive. % is scaled to controls: 0 for no effect and ±100 for the full control effect.

SMILES	IL1B secr inh	RORg inh	Gal4-VP16 FLuc	DT40 TDP1 no CPT	TDP1 cell CPT	ELG1 DNA repair
COc1ccc(CN(C)C(=O)c2cc(-c3ccccc3)nc3ccc(C)cc23)c(OC)c1OC	-64.1*	16.5%	4.7%	16.4µM*	18.4µM*	?
O=C(CSc1c2c(nc3ccccc13)CCCC2)NCc1ccco1	4.6	1.7%	-1.6%	19.9%	0.0%	12.1%
CCOc1ccc(N2C(=O)CC(N3CC(C)OC(C)C3)C2=O)cc1 (stereo not drawn)	10.3	48.9%	19.3%	1.4%	-3.1%	3.9%
Cc1oc2c(c1C(=O)c1ccccc1)C(=O)C(=O)c1ccccc1-2	-88.3*	2.82µM*	3.16µM*	1.84µM*	1.16µM*	?
O=C(NC1CCCC1)c1cc(S(=O)(=O)N2CCOCC2)c(Cl)cc1Cl	-8.5	-15.8%	-9.0%	-21.5%	-10.4%	-19.2%
Cc1cccc(N2CCN(C(=O)Cn3c(C)c4cnn(-c5ccccc5)c(=O)c4c3C)CC2)c1C	.	.	.	5.8µM*	7.31µM*	.
CCc1nc2c(OCc3ccc(Cl)cc3)cccn2c1N(C=O)Cc1ccccc1	-13.6	.	.	23.1µM*	?	.
Cc1nnc(N2CCC(C(=O)NC3CCCCC3)CC2)c2nn(-c3ccc(Cl)cc3)c(C)c12	.	.	.	-6.5%	-7.5%	.
CCOc1ccc(-c2cc(C(=O)NCc3ccc(OC)cc3)c3c(-c4ccc(F)cc4)[nH]nc3n2)cc1	.	.	.	0.3%	-0.3%	.
COc1cc(-c2nn3c(-c4ccccc4)nnc3s2)cc(OC)c1OC	26.9	-2.8%	-1.6%	?	?	?
COc1ccc(C(=O)NCCCNC(=O)c2cnccn2)cc1Br	21.7	-4.7%	2.3%	-6.9%	-0.5%	13.8%
COc1cccc(NC(=O)CSc2nc3ccccc3c(=O)n2Cc2cccs2)c1	-0.1	31.2%	?	?	20.6µM*	?
CC(=O)Nc1ccc(C=CC=Cc2cccc([N+](=O)[O-])c2)cc1	-96.6*	.	.	?	29.1µM*	.
O=C(OCCOc1ccccc1)c1cc(S(=O)(=O)N2CCOCC2)c(Cl)cc1Cl	-8.8	.	.	?	-22.7%	.
O=C(CC1(O)C(=O)Nc2ccccc21)c1ccc2c(c1)OCO2 (stereo not drawn)	0.1	-12.8%	-0.9%	-16.1%	-11.5%	14.3%
CCC1NC(=O)C(NC(=O)c2ncccc2O)C(C)OC(=O)C(c2ccccc2)NC(=O)C2CC(=O)CCN2C(=O)C(Cc2ccccc2)N(C)C(=O)C2CCCN2C1=O (stereo not drawn)	.	32.5%	-3.5%	.	.	.
c1coc(C2=NCCc3ccccc32)c1	4.3	?	17.1%	3.2%	-12.9%	3.1%
CC(OC(=O)[C@@H](NS(=O)(=O)c1ccccc1)C(C)C)C(=O)c1c(N)n(C)c(=O)n(C)c1=O (stereo partly drawn)	17.4	.	.	-18.5%	-8.6%	.
COc1cc(OC)cc(-c2c(-c3ccc(F)cc3)c3cc(-c4ccc(SC)cc4)ccc3n2C)c1	0.0	.	.	?	?	?
O=C(NCc1ccco1)c1cc(-c2cccs2)nc2ccccc12	15.6	35.2%	-3.5%	?	?	14.6µM*
O=C1c2ccccc2-c2onc3ccc(N4CCCC4)c1c23	?	?	-9.5%	25.9µM*	?	?
CCOC(=O)CSc1nnc(CNc2ccc(Cl)cc2)n1-c1ccccc1	6.0	-8.1%	-9.8%	-9.3%	-11.9%	?
